Experimental data published in PubChem BioAssay (NCI).
This is part of a sample that, as a whole, favours compounds with a hit. Of some 79,000 tested, about 15% had one in any assay. Calls of active or inactive are those of the source. Cut-off read from the data, not from the text of the source: active = growth inhibition above about 70%; inactive = the rest.

Assays:
[1] = NCI Yeast Anticancer Drug Screen. Data for the rad52 strain (AID 147);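 note: 0% = growth of vehicle-treated control cultures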; conditions: S. cerevisiae rad52 mutant growth inhibition, hits give high values
In short: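 Read-out: growth inhibition versus vehicle-treated controls. Cells were a DNA repair-deficient yeast strain treated with compounds.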

[2] = NCI Yeast Anticancer Drug Screen. Data for the wt1 strain (AID 149);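 note: 0% = growth of vehicle-treated wt1 cultures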; conditions: S. cerevisiae wt1 strain (SPY 50644) growth inhibition, hits give high values
In short: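 wt1 strain grown with compound or vehicle; inhibition taken from the growth difference.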

[3] = NCI Yeast Anticancer Drug Screen. Data for the rad50EPP+ strain (AID 151);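 note: 0% = growth of vehicle-treated control cultures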; conditions: S. cerevisiae rad50 mutant strain, hits give high values
In short: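 Growth inhibition read against vehicle controls in rad50EPP+ yeast, a strain altered in DNA damage repair, after compound exposure.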

[4] = NCI Yeast Anticancer Drug Screen. Data for the mgt1 strain (AID 153); conditions: S. cerevisiae mgt1 mutant growth inhibition, hits give high values
In short: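 mgt1 yeast grown with test compound; read-out is growth inhibition versus vehicle-treated cultures.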

[5] = NCI Yeast Anticancer Drug Screen. Data for the rad50 strain (AID 155);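 note: 0% = growth of vehicle-only cultures of the same strain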; conditions: S. cerevisiae rad50 strain growth inhibition, hits give high values
In short: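 DNA repair mutant yeast, compound exposure, growth read-out; inhibition is taken relative to vehicle.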

[6] = NCI Yeast Anticancer Drug Screen. Data for the mec2-1 strain (AID 157); conditions: S. cerevisiae mec2-1 strain, hits give high values
In short: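 Yeast mec2-1 mutant treated with compound. Readout: growth inhibition vs vehicle controls.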

[7] = NCI Yeast Anticancer Drug Screen. Data for the rad14 strain (AID 159);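 note: 0% = growth of vehicle-treated control cultures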; conditions: S. cerevisiae rad14 strain growth inhibition, hits give high values
In short: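 DNA repair-defective yeast, compound-exposed; % growth inhibition derived by comparison with vehicle-treated controls.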

[8] = NCI Yeast Anticancer Drug Screen. Data for the CLN2oe strain (AID 163);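 note: 0% = growth of vehicle-only control cultures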; conditions: S. cerevisiae CLN2oe strain, hits give high values
In short: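 Read-out: yeast growth inhibition, expressed relative to vehicle-only controls. The strain bears an engineered cell-cycle alteration.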

[9] = NCI Yeast Anticancer Drug Screen. Data for the cln2 rad14 strain (AID 165);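 note: 0% = growth equal to vehicle treated cultures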; conditions: S. cerevisiae cln2 rad14 strain, hits give high values
In short: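 cln2 rad14 yeast strain; compound exposure; growth inhibition read vs vehicle controls.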

[10] = NCI Yeast Anticancer Drug Screen. Data for the bub3 strain (AID 167); conditions: S. cerevisiae bub3 mutant strain, hits give high values
In short: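 In this screen, a yeast mutant lacking normal mitotic checkpoint function is challenged with compound. Relative growth versus vehicle gives the inhibition value.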

[11] = NCI Yeast Anticancer Drug Screen. Data for the wt2 strain (AID 169);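 note: 0% = growth of vehicle-treated yeast cultures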; conditions: S. cerevisiae wt2 strain growth inhibition, hits give high values
In short: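 Read-out: growth inhibition versus vehicle-treated control cultures after compound exposure of the yeast strain.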

[12] = NCI Yeast Anticancer Drug Screen. Data for the mlh1 strain (AID 171);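 note: 0% = growth of vehicle-treated control cultures of the same strain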; conditions: S. cerevisiae mlh1 strain growth inhibition, hits give high values
In short: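 Read-out: growth inhibition versus vehicle controls. Strain: engineered yeast with a defined DNA repair or cell cycle defect, compound-treated.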

[13] = NCI Yeast Anticancer Drug Screen. Data for the sgs1 strain (AID 173);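 note: 0% = growth of vehicle-only control cultures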; conditions: S. cerevisiae sgs1 mutant, hits give high values
In short: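 Read-out: yeast growth inhibition relative to vehicle controls, following compound exposure of a strain with a defined DNA repair/cell cycle alteration.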

[14] = NCI Yeast Anticancer Drug Screen. Data for the mlh1 rad18 strain (AID 175); conditions: S. cerevisiae mlh1 rad18 strain growth inhibition, hits give high values
In short: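 Yeast w/ defined DNA-repair lesions; compound exposure; growth vs vehicle controls → % inhibition.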

[15] = NCI Yeast Anticancer Drug Screen. Data for the rad18 strain (AID 177); conditions: S. cerevisiae rad18 mutant growth inhibition, hits give high values
In short: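 Readout: growth inhibition vs vehicle controls. Cells: genetically altered yeast strain, DNA repair defect.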

[16] = NCI Yeast Anticancer Drug Screen. Data for the sgs1 mgt1 strain (AID 161);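 note: 0% = growth of cultures given vehicle only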; conditions: S. cerevisiae sgs1 mgt1 strain, hits give high values
In short: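 Test agents were incubated with a DNA-repair-mutant yeast strain. Growth was then read and compared against vehicle-treated controls.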

[17] = at 5.0 µM (retest, dose inferred, filed as 0.5)
[18] = at 50.0 µM (retest, dose inferred, filed as 5.0)

Measured: growth inhibition

CCCCOC(=O)N[C@H]1CCc2cc(OC)c(OC)c(OC)c2-c2ccc(SC)c(=O)cc21
active: [1]; at 100.0 µM 77% | [4]; at 100.0 µM 77% | [5]; at 50.0 µM 82.5% | [5]; at 100.0 µM 81% | [6]; at 100.0 µM 81% | [7]; at 100.0 µM 84% | [8]; at 100.0 µM 79% | [10]; at 50.0 µM 77.8% | [10]; at 100.0 µM 81% | [11]; at 100.0 µM 86% | [12]; at 100.0 µM 90% | [13]; at 100.0 µM 89% | [14]; at 50.0 µM 92.9% | [15]; at 100.0 µM 80%
inactive: [1]; at 1.2 µM -2% | [1]; at 3.7 µM 1% | [1]; at 11.0 µM 6% | [1]; at 33.0 µM 36% | [2]; at 1.2 µM -2% | [2]; at 3.7 µM -3% | [2]; at 11.0 µM -4% | [2]; at 33.0 µM 3% | [2]; at 100.0 µM 55% | [3]; at 1.2 µM 1% | [3]; at 3.7 µM -1% | [3]; at 11.0 µM -4% | [3]; at 33.0 µM -6% | [3]; at 100.0 µM -11% | [4]; at 1.2 µM -5% | [4]; at 3.7 µM -3% | [4]; at 11.0 µM -1% | [4]; at 33.0 µM 49% | [5]; at 1.2 µM 1% | [5]; at 3.7 µM 6% | [5]; [17] -15% | [5]; at 11.0 µM 14% | [5]; at 33.0 µM 51% | [5]; [18] 52% | [6]; at 1.2 µM -6% | [6]; at 3.7 µM -3% | [6]; [17] -19% | [6]; at 11.0 µM -2% | [6]; at 33.0 µM 15% | [6]; [18] 48% | [6]; at 50.0 µM 53% | [7]; at 1.2 µM -1% | [7]; at 3.7 µM 2% | [7]; at 11.0 µM 7% | [7]; at 33.0 µM 49% | [8]; at 1.2 µM -2% | [8]; at 3.7 µM -5% | [8]; at 11.0 µM -1% | [8]; at 33.0 µM 30% | [9]; [17] -17% | [9]; [18] 60% | [9]; at 50.0 µM 58.3% | [10]; at 1.2 µM -9% | [10]; at 3.7 µM -8% | [10]; [17] 0% | [10]; at 11.0 µM -5% | [10]; at 33.0 µM 2% | [10]; [18] 55% | [11]; at 1.2 µM -2% | [11]; at 3.7 µM -3% | [11]; at 11.0 µM -1% | [11]; at 33.0 µM 29% | [12]; at 1.2 µM -4% | [12]; at 3.7 µM -3% | [12]; at 11.0 µM 2% | [12]; at 33.0 µM 27% | [13]; at 1.2 µM -3% | [13]; at 3.7 µM -5% | [13]; at 11.0 µM 2% | [13]; at 33.0 µM 38% | [14]; [17] -12% | [14]; [18] 47% | [15]; at 1.2 µM -1% | [15]; at 3.7 µM 0% | [15]; at 11.0 µM 7% | [15]; at 33.0 µM 26%

CCCCCCCCCC/C=C\C(=O)O
active: [1]; at 100.0 µM 97% | [2]; at 100.0 µM 97% | [3]; at 100.0 µM 75% | [4]; at 100.0 µM 98% | [5]; at 50.0 µM 78% | [5]; at 100.0 µM 97% | [6]; [18] 74% | [6]; at 50.0 µM 79.8% | [6]; at 100.0 µM 95% | [7]; at 100.0 µM 98% | [16]; at 50.0 µM 88.5% | [9]; [18] 73% | [10]; [18] 73% | [10]; at 50.0 µM 85.8% | [10]; at 100.0 µM 97% | [11]; at 100.0 µM 97% | [12]; at 100.0 µM 97%
inactive: [1]; at 1.2 µM -3% | [1]; at 3.7 µM -1% | [1]; at 11.0 µM -9% | [1]; at 33.0 µM -13% | [2]; at 1.2 µM -12% | [2]; at 3.7 µM -18% | [2]; at 11.0 µM -35% | [2]; at 33.0 µM -23% | [3]; at 1.2 µM 0% | [3]; at 3.7 µM -1% | [3]; at 11.0 µM 0% | [3]; at 33.0 µM 62% | [4]; at 1.2 µM -36% | [4]; at 3.7 µM -10% | [4]; at 11.0 µM -22% | [4]; at 33.0 µM -9% | [5]; at 1.2 µM 15% | [5]; at 3.7 µM 10% | [5]; [17] 39% | [5]; at 11.0 µM -5% | [5]; at 33.0 µM 8% | [5]; [18] 68% | [6]; at 1.2 µM 4% | [6]; at 3.7 µM 5% | [6]; [17] 36% | [6]; at 11.0 µM -11% | [6]; at 33.0 µM 49% | [7]; at 1.2 µM -3% | [7]; at 3.7 µM -5% | [7]; at 11.0 µM -1% | [7]; at 33.0 µM 38% | [16]; [17] -18% | [16]; [18] 58% | [9]; [17] 67% | [9]; at 50.0 µM 46.5% | [10]; at 1.2 µM -6% | [10]; at 3.7 µM -15% | [10]; [17] -7% | [10]; at 11.0 µM -29% | [10]; at 33.0 µM -10% | [11]; at 1.2 µM -14% | [11]; at 3.7 µM -15% | [11]; at 11.0 µM -18% | [11]; at 33.0 µM -7% | [12]; at 1.2 µM -10% | [12]; at 3.7 µM -4% | [12]; at 11.0 µM -20% | [12]; at 33.0 µM 10%
